Test results taken from PubChem BioAssay AID493098 (Sanford-Burnham Center for Chemical Genomics, 2011).
In all, about 340,000 compounds went through this assay and about 1,700 (0.5%) were called active.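 The calls were made as follows: active = compounds whose inhibition of the agonist-driven luminescence signal at 20 µM reaches about 50% (limit read from the data); inactive = the rest.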 Many of the other results were omitted from the sample, so actives are more common in it than they were.

Each compound was assayed against C-C chemokine receptor type 6 (Homo sapiens) (UniProt P51684) (assay: blockers of CCL20-driven beta-arrestin recruitment to CCR6 – cell-based, CHO-K1, luminescence, uHTS, primary screen (AID 493098;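 also: cells stimulated with CCL20 at 14 nM final; plate controls were DMSO with CCL20 for no effect and DMSO without agonist for full effect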)). Settings: CHO-K1 CCR6 PathHunter beta-arrestin, CCL20-stimulated, at 20 µM, active compounds read high.
Chain of C-C chemokine receptor type 6 (Homo sapiens) (P51684 whole entry, looked up): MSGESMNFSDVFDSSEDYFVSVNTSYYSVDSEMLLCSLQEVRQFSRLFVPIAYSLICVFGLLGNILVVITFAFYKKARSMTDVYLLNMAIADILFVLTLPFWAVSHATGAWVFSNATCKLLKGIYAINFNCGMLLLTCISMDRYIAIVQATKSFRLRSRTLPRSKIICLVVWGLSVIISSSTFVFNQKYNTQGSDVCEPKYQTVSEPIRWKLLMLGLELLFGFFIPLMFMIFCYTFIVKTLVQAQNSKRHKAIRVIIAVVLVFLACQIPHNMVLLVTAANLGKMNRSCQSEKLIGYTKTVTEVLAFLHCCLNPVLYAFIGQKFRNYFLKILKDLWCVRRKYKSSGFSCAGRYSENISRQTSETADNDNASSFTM
For CC(=O)OC1C2(CC3N4C(=O)C5(CO)SSC4(CC31O)C(=O)N5C)OC(C)C(C)(C)C2=O (stereo not given), the inhibition was 111% (active).
With CCCOC(=O)C1C2c3ccccc3C(c3ccccc32)C1C(=O)O (stereo not given) the inhibition was -3.33% (inactive).
For COC(=O)[C@@H]1C(OC(=O)c2ccccc2)CC2CCC1N2C (stereo not given in full), the inhibition was 6.3% (inactive).
With CC(Cc1cccs1)NCc1ccc(Cl)cc1 (stereo not given) the inhibition was 13.3% (inactive).
In the case of Cc1nn(-c2ccccc2)c(C)c1NC(=O)COC(=O)Cc1ccccc1, the inhibition is reported as -2.94% (inactive).
